PubChem BioAssay (Tox21)
Inconclusive results are not listed. A call without a number means that no potency is given here. Activity calls are given as the source filed them. The call rests on the fitted dose curve; in most records, active means well fitted curve in the direction sought with a large enough effect in the repeat runs; inconclusive means weak or mixed curves; inactive means no such curve, though single readings can be large; an effect the other way counts as inactive or inconclusive.

How the values were obtained:
[1] = A CellTox Green Cytotoxicity Assay to monitor cytotoxicity in HEK293 cells - 24 hour (AID 1224875); further: nearly all actives have a fitted effect of over 45% in size; further: potency means the concentration at half of the fitted maximal effect
Procedure, shortened: (§1)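 Read-out: fluorescence of a cell-impermeant cyanine dye staining DNA of dead cells, proportional to cytotoxicity. HEK293, 600 cells/well with reagent, compound (23 nL DMSO) added after 5 h; reads at 0, 8, 16, 24, 32, 40 h.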

[2] = A CellTox Green Cytotoxicity Assay to monitor cytotoxicity in HepG2 cells - 16 hour (AID 1224876); further: nearly all actives have a fitted effect of over 45% in size; further: potency means the concentration at half of the fitted maximal effect
Procedure, shortened: (§2)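 HepG2, 600 cells/well premixed w/ CellTox Green; 5 h settle, 37 C/5% CO2; pintool cpd add (DMSO); 37 C, 40 h; fluorescence read at 0, 8, 16, 24, 32, 40 h.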

[3] = qHTS RealTime-Glo MT Cell Viability Assay in HepG2 cells - 32 hour (AID 1224877); further: nearly all actives have a fitted effect of over 55% in size; further: potency means the concentration at half of the fitted maximal effect
Procedure, shortened: (§3)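 HepG2 cells (600/well) were dispensed with RealTime-Glo reagents, incubated 5 h at 37 °C, then treated with compounds in DMSO for up to 40 h. Nonlytic NanoLuc luminescence reflecting viable cells was read at each stated time point.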

[4] = A CellTox Green Cytotoxicity Assay to monitor cytotoxicity in HepG2 cells - 24 hour (AID 1224878); further: nearly all actives have a fitted effect of over 45% in size; further: potency means the concentration at half of the fitted maximal effect
Procedure, shortened: as §2

[5] = A CellTox Green Cytotoxicity Assay to monitor cytotoxicity in HepG2 cells - 40 hour (AID 1224879); further: nearly all actives have a fitted effect of over 40% in size; further: potency means the concentration at half of the fitted maximal effect
Procedure, shortened: as §2

[6] = qHTS RealTime-Glo MT Cell Viability Assay in HEK293 cells - 0 hour (AID 1224880); further: nearly all actives have a fitted effect of over 45% in size; further: potency means the concentration at half of the fitted maximal effect
Procedure, shortened: (§4)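 Luminescence readout at each listed time point; HEK293, 600 cells/well, RealTime-Glo MT reagent added with cells; compounds pinned (23 nL in DMSO) after 5 h at 37 C; continuous culture at 37 C.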

[7] = A CellTox Green Cytotoxicity Assay to monitor cytotoxicity in HEK293 cells - 32 hour (AID 1224881); further: nearly all actives have a fitted effect of over 40% in size; further: potency means the concentration at half of the fitted maximal effect
Procedure, shortened: as §1

[8] = A CellTox Green Cytotoxicity Assay to monitor cytotoxicity in HepG2 cells - 0 hour (AID 1224882); further: nearly all actives have a fitted effect of over 35% in size
Procedure, shortened: as §2

[9] = A CellTox Green Cytotoxicity Assay to monitor cytotoxicity in HepG2 cells - 32 hour (AID 1224883); further: nearly all actives have a fitted effect of over 50% in size; further: potency means the concentration at half of the fitted maximal effect
Procedure, shortened: as §2

[10] = A CellTox Green Cytotoxicity Assay to monitor cytotoxicity in HEK293 cells - 8 hour (AID 1224884); further: nearly all actives have a fitted effect of over 35% in size; further: potency means the concentration at half of the fitted maximal effect
Procedure, shortened: as §1

[11] = qHTS RealTime-Glo MT Cell Viability Assay in HepG2 cells - 16 hour (AID 1224885); further: nearly all actives have a fitted effect of over 50% in size; further: potency means the concentration at half of the fitted maximal effect
Procedure, shortened: as §3

[12] = qHTS RealTime-Glo MT Cell Viability Assay in HEK293 cells - 24 hour (AID 1224886); further: nearly all actives have a fitted effect of over 50% in size; further: potency means the concentration at half of the fitted maximal effect
Procedure, shortened: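 HEK293 cells seeded with NanoLuc/prosubstrate reagent, rested 5 h at 37 C, then dosed and kept at 37 C up to 40 h. Nonlytic real-time luminescence from viable cells read at 0, 8, 16, 24, 32 and 40 h.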

[13] = qHTS RealTime-Glo MT Cell Viability Assay in HEK293 cells - 8 hour (AID 1224887); further: nearly all actives have a fitted effect of over 50% in size; further: potency means the concentration at half of the fitted maximal effect
Procedure, shortened: as §4

[14] = A CellTox Green Cytotoxicity Assay to monitor cytotoxicity in HEK293 cells - 16 hour (AID 1224888); further: nearly all actives have a fitted effect of over 35% in size; further: potency means the concentration at half of the fitted maximal effect
Procedure, shortened: as §1

[15] = qHTS RealTime-Glo MT Cell Viability Assay in HepG2 cells - 0 hour (AID 1224889); further: nearly all actives have a fitted effect of over 50% in size; further: potency means the concentration at half of the fitted maximal effect
Procedure, shortened: as §3

[16] = A CellTox Green Cytotoxicity Assay to monitor cytotoxicity in HepG2 cells - 8 hour (AID 1224890); further: nearly all actives have a fitted effect of over 45% in size; further: potency means the concentration at half of the fitted maximal effect
Procedure, shortened: as §2

[17] = qHTS assay to identify small molecule antagonists of the androgen receptor (AR) signaling pathway using the MDA cell line in the presence of 0.5 nM R1881 - cell viability counter screen (AID 1259242); further: nearly all actives have a fitted effect of over 45% in size; further: potency means the concentration at half of the fitted maximal effect
Procedure, shortened: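 Live-cell protease fluorescence, CellTiter-Fluor, 30 min at 37C. Cells: MDA-kb2, 3,000/well, preincubated 5 hr. Compounds plus 0.5 nM R1881 final, 16 hr, 37C, 0% CO2.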

[18] = molecular target: Androgen receptor (Homo sapiens) (UniProt P10275); assay: qHTS assay to identify small molecule antagonists of the androgen receptor (AR) signaling pathway using the MDA cell line in the presence of 0.5 nM R1881 (AID 1259243); further: nearly all actives have a fitted effect of over 50% in size; further: potency means the concentration at half of the fitted maximal effect
Sequence of Androgen receptor (Homo sapiens) (P10275 whole entry, looked up): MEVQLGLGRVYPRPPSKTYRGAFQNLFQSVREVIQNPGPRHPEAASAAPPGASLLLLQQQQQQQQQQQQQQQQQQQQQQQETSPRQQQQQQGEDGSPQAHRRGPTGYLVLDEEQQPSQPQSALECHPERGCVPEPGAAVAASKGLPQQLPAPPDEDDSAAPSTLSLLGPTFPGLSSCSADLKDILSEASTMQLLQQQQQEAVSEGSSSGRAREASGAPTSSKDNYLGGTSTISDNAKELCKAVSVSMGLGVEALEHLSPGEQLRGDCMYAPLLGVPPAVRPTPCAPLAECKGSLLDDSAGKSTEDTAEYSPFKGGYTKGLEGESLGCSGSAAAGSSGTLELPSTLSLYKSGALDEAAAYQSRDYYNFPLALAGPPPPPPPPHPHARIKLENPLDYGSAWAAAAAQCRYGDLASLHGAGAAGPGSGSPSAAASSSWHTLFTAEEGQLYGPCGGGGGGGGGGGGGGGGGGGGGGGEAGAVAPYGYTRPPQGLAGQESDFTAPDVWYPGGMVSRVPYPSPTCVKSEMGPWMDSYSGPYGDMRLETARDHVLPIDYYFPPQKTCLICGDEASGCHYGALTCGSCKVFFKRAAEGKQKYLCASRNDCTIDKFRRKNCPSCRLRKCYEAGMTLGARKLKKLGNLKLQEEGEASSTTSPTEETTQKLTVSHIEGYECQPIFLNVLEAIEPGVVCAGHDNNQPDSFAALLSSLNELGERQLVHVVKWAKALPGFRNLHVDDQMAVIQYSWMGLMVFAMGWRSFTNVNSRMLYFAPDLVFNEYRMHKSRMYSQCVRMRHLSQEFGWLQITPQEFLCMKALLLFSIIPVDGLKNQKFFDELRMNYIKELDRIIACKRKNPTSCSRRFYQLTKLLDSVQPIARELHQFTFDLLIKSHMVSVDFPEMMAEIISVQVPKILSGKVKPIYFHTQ
Procedure, shortened: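 MDA-kb2, MMTV-luc (AR/GR elements); 3,000 cells/well; cpd + 0.5 nM R1881 final; 16 hr 37C, 0% CO2; ONE-Glo 30 min RT; luminescence.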

[19] = molecular target: Estrogen receptor (Homo sapiens) (UniProt P03372); assay: qHTS assay to identify small molecule antagonists of the estrogen receptor alpha (ER-alpha) signaling pathway using the BG1 cell line in the presence of 0.1 nM 17-beta-estradiol (AID 1259244); further: nearly all actives have a fitted effect of over 50% in size; further: potency means the concentration at half of the fitted maximal effect
Sequence of Estrogen receptor (Homo sapiens) (P03372 whole entry, looked up): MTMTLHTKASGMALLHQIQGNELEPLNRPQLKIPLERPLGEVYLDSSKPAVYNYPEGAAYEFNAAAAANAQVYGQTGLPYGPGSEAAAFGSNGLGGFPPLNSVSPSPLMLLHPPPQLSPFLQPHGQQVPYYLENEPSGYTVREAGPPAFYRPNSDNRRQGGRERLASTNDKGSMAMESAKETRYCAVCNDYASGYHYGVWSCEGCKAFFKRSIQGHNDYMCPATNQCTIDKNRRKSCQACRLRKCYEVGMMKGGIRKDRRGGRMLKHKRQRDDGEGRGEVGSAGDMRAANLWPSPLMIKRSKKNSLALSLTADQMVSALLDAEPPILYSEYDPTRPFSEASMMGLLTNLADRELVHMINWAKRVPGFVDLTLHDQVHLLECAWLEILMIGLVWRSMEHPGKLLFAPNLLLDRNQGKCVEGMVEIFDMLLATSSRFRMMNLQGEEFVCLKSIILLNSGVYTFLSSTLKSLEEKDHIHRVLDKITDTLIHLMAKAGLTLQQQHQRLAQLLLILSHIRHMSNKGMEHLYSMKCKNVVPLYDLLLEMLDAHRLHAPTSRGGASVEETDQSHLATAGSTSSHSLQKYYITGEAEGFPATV
Procedure, shortened: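 Luminescence after ONE-Glo (30 min, room temperature) measured ERE-luciferase activity in VM7Luc4E2 cells treated 22 h with compound and 0.1 nM final 17beta-estradiol as stimulator.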

[20] = qHTS assay to identify small molecule antagonists of the estrogen receptor alpha (ER-alpha) signaling pathway using the BG1 cell line in the presence of 0.1 nM 17-beta-estradiol - cell viability counter screen (AID 1259241); further: nearly all actives have a fitted effect of over 40% in size; further: potency means the concentration at half of the fitted maximal effect
Procedure, shortened: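 Cells were plated and left 24 hr, compounds in DMSO were pinned in, 17beta-estradiol was added to 0.1 nM final, and after 22 hr CellTiter-Fluor reagent was added for 30 min before fluorescence was read.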

Row | Compound | Potency [1] | Potency [2] | Potency [3] | Potency [4] | Potency [5] | Potency [6] | Potency [7] | Potency [8] | Potency [9] | Potency [10] | Potency [11] | Potency [12] | Potency [13] | Potency [14] | Potency [15] | Potency [16] | Potency [17] | Potency [18] | Potency [19] | Potency [20]
1 | CCC(O)CO (stereo not given) | inactive | inactive | inactive | inactive | inactive | inactive | inactive | inactive | inactive | inactive | inactive | inactive | inactive | inactive | inactive | inactive | inactive | inactive | inactive | –
2 | C=CC(=O)O[C@H]1C[C@@H]2CC[C@@]1(C)C2(C)C | inactive | inactive | inactive | inactive | inactive | inactive | – | inactive | inactive | inactive | inactive | inactive | inactive | inactive | inactive | inactive | inactive | – | inactive | inactive
3 | Cc1ccc(S(=O)(=O)C(I)I)cc1 | 34.7 µM (active) | 54.9 µM (active) | 11 µM (active) | 49 µM (active) | 24.5 µM (active) | 0.616 µM (active) | 24.5 µM (active) | – | 43.6 µM (active) | 49 µM (active) | 11 µM (active) | 12.3 µM (active) | 24.5 µM (active) | 43.6 µM (active) | 12.3 µM (active) | – | 48.6 µM (active) | 15.4 µM (active) | 13.7 µM (active) | 77 µM (active)
4 | Nc1ccc(Oc2cccc(Oc3ccc(N)cc3)c2)cc1 | inactive | inactive | inactive | inactive | inactive | – | inactive | inactive | inactive | inactive | inactive | inactive | inactive | inactive | inactive | inactive | inactive | – | 8.63 µM (active) | inactive
5 | O=C1c2ccccc2C(=O)c2c(Cl)cccc21 | inactive | inactive | inactive | inactive | inactive | inactive | inactive | – | inactive | inactive | inactive | – | – | inactive | inactive | inactive | inactive | – | inactive | inactive
6 | Cc1cccc2c1ccc1ccccc12 | inactive | inactive | inactive | – | inactive | inactive | inactive | inactive | inactive | inactive | inactive | inactive | inactive | inactive | inactive | inactive | inactive | 15.4 µM (active) | inactive | inactive
7 | C=CC(=O)OCC(Br)CBr (stereo not given) | inactive | inactive | inactive | inactive | inactive | – | inactive | inactive | inactive | inactive | inactive | – | inactive | inactive | inactive | inactive | inactive | inactive | inactive | –
8 | CN1CCN(CCCN2c3ccccc3Sc3ccc(C(F)(F)F)cc32)CC1 | 23.9 µM (active) | 23.9 µM (active) | 23.9 µM (active) | 21.3 µM (active) | 23.9 µM (active) | – | 23.9 µM (active) | inactive | 21.3 µM (active) | 23.9 µM (active) | – | 23.9 µM (active) | 23.9 µM (active) | 23.9 µM (active) | – | – | – | – | – | –
9 | COc1ccc(OC)c(N=Nc2c(O)ccc3ccccc23)c1 | inactive | inactive | inactive | inactive | – | inactive | inactive | inactive | – | inactive | – | – | – | inactive | inactive | inactive | 24.3 µM (active) | – | – | 9.69 µM (active)
10 | CCCCCCCCCC[N+](C)(CCCCCCCCCC)CCC[Si](OC)(OC)OC | 38.9 µM (active) | 43.6 µM (active) | 49 µM (active) | 21.9 µM (active) | 19.5 µM (active) | – | 24.5 µM (active) | inactive | 21.9 µM (active) | – | 49 µM (active) | 24.5 µM (active) | 19.5 µM (active) | 49 µM (active) | inactive | 43.6 µM (active) | – | – | inactive | –
11 | CCN(CC)c1ccc2c(c1)Oc1cc(N(CC)CC)ccc1C21OC(=O)c2ccccc21 | 19 µM (active) | 23.9 µM (active) | inactive | 23.9 µM (active) | 23.9 µM (active) | inactive | 19 µM (active) | – | 23.9 µM (active) | 23.9 µM (active) | inactive | – | inactive | 21.3 µM (active) | inactive | 23.9 µM (active) | – | – | inactive | 5.96 µM (active)
12 | Cc1ccc(N=Nc2c(O)ccc3ccccc23)c(C)c1 | inactive | inactive | inactive | inactive | inactive | – | inactive | inactive | inactive | inactive | inactive | inactive | – | inactive | inactive | inactive | – | inactive | inactive | –
13 | C/C(=C\c1ccc(C(=O)O)cc1)c1ccc2c(c1)C(C)(C)CCC2(C)C | inactive | inactive | inactive | – | inactive | inactive | inactive | inactive | inactive | inactive | inactive | inactive | inactive | inactive | inactive | inactive | inactive | – | – | inactive
14 | CN1CC[C@H](c2c(O)cc(O)c3c(=O)cc(-c4ccccc4Cl)oc23)[C@H](O)C1 | inactive | inactive | inactive | – | 0.239 µM (active) | inactive | inactive | inactive | 0.213 µM (active) | inactive | inactive | 0.151 µM (active) | inactive | inactive | inactive | inactive | inactive | 0.0944 µM (active) | – | inactive
15 | Cc1ccc2sc3cccc(C)c3c2c1 | inactive | inactive | inactive | – | inactive | inactive | inactive | inactive | inactive | inactive | inactive | inactive | inactive | inactive | inactive | inactive | inactive | 8.63 µM (active) | inactive | inactive
16 | CCc1c(C)cc(N)c(CC)c1N | inactive | inactive | inactive | – | inactive | inactive | inactive | inactive | inactive | inactive | inactive | inactive | inactive | inactive | inactive | inactive | inactive | inactive | inactive | inactive
